The sample as a whole holds a higher share of hits than the screen did.
EZH2 inh: EZH2/PRC2 methyltransferase inhibitors, primary screen, biochemical, DELFIA time-resolved fluorescence, single point | PRC2 H3K27 methylation, DELFIA TRF, 1 h | inhibition, % at 12.5 µM | AID 651548, 2012 | 57,000 tested, 0.35% active | Histone-lysine N-methyltransferase EZH2 (Homo sapiens), Q15910;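 active means mean inhibition of replicates at least 50% and every single replicate also reaching 50%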;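 further: dimethyl H3K27 on biotinylated H3 21-44 peptide detected by antibody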
Each line names hits and unclear results; the compound was inactive in the other large screens.

CCCCC/C=C\C/C=C\C/C=C\C/C=C\CCCC(=O)NCc1ccc(O)c(OC)c1	none
CN(CC(=O)Nc1ccc(Cl)cc1C(=O)c1ccccc1)S(=O)(=O)c1ccc(Cl)cc1	none
CCC(=O)Nc1ccc(Cl)c(Cl)c1	none
CC(C)(C)ONC(=O)CN=[N+]=[N-]	none
CCCCC/C=C/C/C=C/C/C=C/C/C=C/CCCC(=O)Nc1ccc(O)cc1	EZH2 inh 69

High-throughput results (PubChem BioAssay)
